According to PubChem BioAssay (EPA / NIEHS):
“And” between values parts separate entries of the source, which are not always exact repeats. Equal values may be shown once. The source made the active and inactive calls. Rule for the calls: active = hit-call score of the fitted dose curve at least 0.9, where 1 is the maximum; inactive = score below 0.9.

What follows are compounds tested on TIMP metallopeptidase inhibitor 1 (TIMP1), TIMP1 (gene 7076) (assay: BSK_hDFCGF_TIMP1: BioMAP Diversity Plus: hDFCGF Assay for TIMP metallopeptidase inhibitor 1 (TIMP1) Biomarker Activity (AID 2283062)). Settings: primary human foreskin fibroblasts; actives raise or lower the signal.
Method: BSK_hDFCGF is a cell-based, multiplexed-readout assay that uses foreskin fibroblast, a human skin primary cell, with measurements taken at 24 hours after chemical dosing in a 96-well plate.BSK_hDFCGF_TIMP1 is an assay component measured in the BSK_hDFCGF assay. It measures TIMP-1 antibody related to regulation of gene expression using ELISA technology.Data from the assay component BSK_hDFCGF_TIMP1 was analyzed into 1 assay endpoint. This assay endpoint, BSK_hDFCGF_TIMP1, was analyzed with bidirectional fitting relative to DMSO as the negative control and baseline of activity. Using a type of binding reporter, gain or loss-of-signal activity can be used to understand changes in the signaling as they relate to the gene TIMP1. Furthermore, this assay endpoint can be referred to as a primary readout, because this assay has produced multiple assay endpoints where this one serves a signaling function. To generalize the intended target to other relatable targets, this assay endpoint is annotated to the protease inhibitor intended target family, where the subfamily is metalloproteinase inhibitor.
The levels of cell surface (or secreted, indicated by the prefix "s") biomarker endpoints were measured by ELISA. Overt cytotoxicity to cells in confluent adherent cultures (all systems other than the BT system) was assessed by measuring total protein levels using sulforhodamine B (SRB) staining in parallel cultures at the time of biomarker measurements, indicated as SRB endpoints. For proliferation assays for adherent cell types, individual cell types are cultured at sub-confluence and relative cell numbers quantified by SRB staining at time points optimized for each system (48 h: 3C and CASM3C systems; 72 h: BT and HDF3CGF systems; 96 h: SAg system). SRB was performed by staining cells with 0.1% SRB after fixation with 10% TCA and reading wells at 560 nm.Viability and proliferation of PBMC (T cells) was quantified by Alamar Blue reduction for the SAg and BT systems. For PBMC viability (referred to as PBMC Cytotoxicity within the assay endpoint names), cells were plated (75,000/well in a 96-well plate) and then chemical samples added for 1 h before addition of activators, SEB and TSST-1 (20 ng/mL final concentration each). Cells were incubated for 90 h. Then, Alamar Blue (20 uL/well) (Invitrogen, Cat DAL1100) was added for 6 h, and the plates were read with a fluorescence microplate reader at 546/580 nm (excitation/emission). For PBMC proliferation, cells were plated and activated as above but incubated for only 16 h prior to addition of Alamar Blue. Plates were read after 6 h.

SMILES | outcome | AC50
Nc1cccc(N)n1 | inactive | –
CCC1(C)C(=O)N(Cl)C(=O)N1Cl (stereo not given) | inactive | –
CCOC(=O)C1=NOC(c2ccccc2)(c2ccccc2)C1 | inactive | –
C=CC(=O)NCOCCCC | inactive | –
CCNc1nc(NC(C)(C)C)nc(OC)n1 | inactive | –
CC(C)CCCCCOC(=O)CS | inactive | –
c1ccc(Nc2cccc3ccccc23)cc1 | – | 29.6 µM (active) and 28.8 µM (active)
CC(C)c1cccc(C(C)C)c1N | inactive | –
Cc1c(O)cccc1O | inactive | –
Fc1ccc(Br)cc1 | inactive | –
c1ccc2c(c1)[nH]c1ccccc12 | inactive | –
CC(CCC(=O)O)(c1ccc(O)cc1)c1ccc(O)cc1 | inactive | –
CCCCCCCCCCCC(C)=O | inactive | –
CCCCCCOC(=O)CCCCC(=O)OCCCCCC | inactive | –
Clc1cc(Cl)c(Cl)c(Cl)c1Cl | inactive | –
CCOC(=O)C1=NN(c2ccc(Cl)cc2Cl)C(C)(C(=O)OCC)C1 (stereo not given) | inactive | –
C=CC(=O)OCC(C)OCC(C)OCC(C)OC(=O)C=C (stereo not given) | – | 11 µM (active)
O=C1CCCCCCCCCCC1 | inactive | –
C=C(C)C(=O)OCCCCCCCCCCCC | inactive | –
Oc1ccc(/C=C/c2cc(O)cc(O)c2)cc1 | inactive | –

SMILES | outcome | AC50
CCc1cccc(C)c1N(C(=O)CS(=O)(=O)O)C(C)COC (stereo not given) | inactive | –
CC1(C)CC(O)CC(C)(C)N1[O] | inactive | –
C=CC(=O)OCCCCCCCC(C)C | inactive | –
O=C(Cl)c1c(Cl)c(Cl)c(C(=O)Cl)c(Cl)c1Cl | inactive | –
C=CC(=O)NC(C)(C)C | inactive | –
CCCCCC1=CCCC1=O | inactive | –
CC/C=C\CCOC(=O)c1ccccc1O | – | 12.4 µM (active)
Oc1c(Cl)cc(Cl)c(Cl)c1Cl | – | 32.1 µM (active)
C[N+](C)(C)CCCNS(=O)(=O)C(F)(F)C(F)(F)C(F)(F)C(F)(F)C(F)(F)C(F)(F)C(F)(F)C(F)(F)F | inactive | –
CCCCCCCO | inactive | –
O=C1CCCCCCCCCCCN1 | inactive | –
CCOC(=O)/C=C\C(=O)OCC | inactive | –
CCCCCCCCCCCC(=O)N(C)CC(=O)O | inactive | –
COC(OC)(C(=O)c1ccccc1)c1ccccc1 | inactive | –
COc1ccc(C(=O)c2ccccc2)c(O)c1 | inactive | –
CCCCC1C(=O)N(c2ccccc2)N(c2ccccc2)C1=O | inactive | –
CCCC(C)C(=O)OCC (stereo not given) | inactive | –
C=CCCCCCCCCC=O | inactive | –
O=C(O)C(F)(F)C(F)(F)C(F)(F)C(F)(F)C(=O)O | inactive | –
C=CC(=O)OCCCCCCOC(=O)C=C | – | 9.84 µM (active)
